NPR1 activator: GC-A (human) enzyme activation; P16066; HEK293 GC-A cells, cGMP TR-FRET, EC30 ANP; 0% at EC30 ANP, 100% saturating ANP; activation, % at 10 µM; 0.14% of 370,000 active; in the data active = activation above about 40%
Target sequence (P16066 whole entry, looked up): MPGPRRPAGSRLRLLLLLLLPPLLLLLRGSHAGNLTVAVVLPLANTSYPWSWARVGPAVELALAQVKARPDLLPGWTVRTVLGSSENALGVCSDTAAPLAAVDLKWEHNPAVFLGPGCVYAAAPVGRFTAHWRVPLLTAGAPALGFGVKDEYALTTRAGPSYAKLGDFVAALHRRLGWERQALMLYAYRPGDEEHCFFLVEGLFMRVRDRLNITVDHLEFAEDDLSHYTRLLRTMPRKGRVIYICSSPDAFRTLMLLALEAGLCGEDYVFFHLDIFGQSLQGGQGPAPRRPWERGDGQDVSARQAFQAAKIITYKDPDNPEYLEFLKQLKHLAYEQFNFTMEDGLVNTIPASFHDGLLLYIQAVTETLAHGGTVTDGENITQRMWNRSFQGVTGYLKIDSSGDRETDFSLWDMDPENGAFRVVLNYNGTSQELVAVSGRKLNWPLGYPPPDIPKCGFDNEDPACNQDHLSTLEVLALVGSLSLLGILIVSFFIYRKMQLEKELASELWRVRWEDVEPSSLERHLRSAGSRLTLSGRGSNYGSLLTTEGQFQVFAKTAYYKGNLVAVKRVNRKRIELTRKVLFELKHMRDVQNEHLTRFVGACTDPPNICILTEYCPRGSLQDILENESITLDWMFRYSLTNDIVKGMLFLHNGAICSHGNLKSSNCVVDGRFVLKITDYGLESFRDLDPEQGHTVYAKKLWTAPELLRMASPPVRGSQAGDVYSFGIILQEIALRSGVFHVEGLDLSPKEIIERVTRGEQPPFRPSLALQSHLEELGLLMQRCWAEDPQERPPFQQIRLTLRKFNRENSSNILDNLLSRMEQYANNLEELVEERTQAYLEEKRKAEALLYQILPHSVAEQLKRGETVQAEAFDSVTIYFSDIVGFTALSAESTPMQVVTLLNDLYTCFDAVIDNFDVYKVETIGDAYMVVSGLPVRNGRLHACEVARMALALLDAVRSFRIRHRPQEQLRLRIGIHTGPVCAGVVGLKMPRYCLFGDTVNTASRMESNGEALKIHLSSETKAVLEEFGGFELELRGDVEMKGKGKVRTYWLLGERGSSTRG
Efflux pump mplx: blocks antifungal efflux pumps in multiplex yeast assay. inhibition, % at 10 µM. 0.44% of 330,000 active. S. cerevisiae Candida pump triplex, Nile Red efflux;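 active = plate passing quality check with inhibition over a set limit, or well fluorescence over plate mean plus 4 SD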;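 also: Nile Red retained in pooled yeast measured as flow cytometry median fluorescence; 0% = buffer negative control and 100% = Enniatin B positive control; higher means more Nile Red kept so more efflux inhibition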
GC-B act: GC-B (human) receptor activation. P20594. HEK293-GC-B cells, CNP EC30, cGMP TR-FRET; 0% at EC30 CNP, 100% saturating CNP. activation, % at 10 µM. 0.11% of 370,000 active. AID 1920062;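 active = activation at 10 µM reaching about 35% in either raw or pattern-adjusted values, limit read from the data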
A1 inh: inhibitors of the anti-apoptotic protein A1, read as caspase activation; MEF A1-2A-BIM cells, Caspase-Glo 3/7 luminescence, 3 h; percent of clofoctol response, vehicle zero; caspase activation, % (concentration not given with the values); 0.066% of 330,000 active;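 active = over half of replicate activation scores above 10%, or exactly half above 10 with the replicate mean above 10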
HSV replic up: HSV replication enhancement; HSV replication augmentation in cells, fold increase; maximum fold increase; 0.005% of 220,000 active; AID 1956; in the data active = maximum fold increase above about 1.5; tested in PC3 cells
H9c2 TAG inh: triacylglycerol accumulation inhibition. 0.66% of 230,000 active. inhibition, % at 12.5 µM. H9c2 cells, Nile Red lipid (TAG) fluorescence; cells loaded with 200 µM oleic acid;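 active = pattern-corrected inhibition of lipid staining of at least 50% with the nuclear-stain viability signal not falling by more than 50%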;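 also: 0% = DMSO wells and 100% = triacsin C control wells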
* marks the source's active call; other numbers are inactive results; i = inactive; ? = inconclusive; · = no result shown. An excerpt weighted towards active compounds, which were near 1% of everything screened.

SMILES	NPR1 activator	Efflux pump mplx	GC-B act	A1 inh	HSV replic up	H9c2 TAG inh
CCOC(=O)c1[nH]c(C)c(C(=O)N2CCc3ccccc32)c1C	-1	0	1	3	i	56*
N#CCC(=O)N/N=C/c1cn(Cc2ccccc2C#N)c2ccccc12	2	0	-9	0	i	8
Cc1cccc(NC(=O)c2nc[nH]c2C(=O)NCCCCNC(=O)c2[nH]cnc2C(=O)Nc2cccc(C)c2)c1	-8	1	-9	-2	·	78*
Oc1ccc(-c2[nH]ncc2-c2ccc(Br)cc2)c(O)c1	67*	0	0	0	·	·
Clc1ccc(-c2nc3cnccn3c2Nc2ccc3c(c2)OCO3)cc1	41*	0	39*	-1	i	-4
COc1ccc(-c2csc3nc(-c4ccc(C)cc4)oc(=O)c23)cc1OC	10	0	-4	0	i	·
CC(=O)Nc1ccc(Nc2nc(C)c([N+](=O)[O-])c(Nc3ccccc3)n2)cc1	56*	0	58*	0	i	·
CCOc1ccc(OCCC(=O)OCC(=O)NC(C)c2ccccc2)cc1 (centres undefined)	0	0	0	0	·	6
COc1ccccc1CNC(=O)COC(=O)C1=COCCO1	0	0	6	0	i	-14
O=C(CCc1ccccc1-c1ccccc1CCNC(=O)c1cccc(F)c1)NCc1ccccc1	-3	·	-5	·	·	·
CCOC(=O)c1cc(-c2csc(COc3ccc(Cl)cc3)n2)on1	58*	0	-4	0	i	3
O=C(CCl)N(C/C=C/c1ccccc1)c1ccc2c(c1)OCCO2	-24	0	-2	2	i	52*
CCOc1ccc(-n2cc(C(=O)Nc3cccc(C)n3)c3cc(OC)c(OC)cc3c2=O)cc1	26	0	36*	0	i	25
CC(C)CCNc1nc(-c2ccco2)c2c(c1C#N)CCCC2	20	0	36*	0	i	·
CCN(Cc1ccccc1)C(c1ccc(C)cc1)c1nnnn1C(C)(C)CC (centres undefined)	-8	0	-6	0	i	-18
CC1=C(C(=O)N2CCOCC2)C(c2c(C)cc(C)cc2C)NC(=S)N1 (centres undefined)	1	0	6	1	i	7
COc1cccc(NC(=O)C2CCCN2C(=O)NC2CCC(C)CC2)c1 (centres undefined)	0	·	-2	·	·	·
O=C1[C@@H]2Cc3c([nH]c4ccccc34)C(c3ccc(Cl)cc3)N2C(=O)CN1CCO (some centres undefined)	-45	0	-20	3	·	·
Cc1ccc(NC(=S)N(CCCN2CCCC2)Cc2cccn2Cc2ccc(Cl)cc2)cc1C	-24	0	-13	1	i	25
O=[N+]([O-])c1c(Nc2ccc(O)cc2)cc(Cl)c2nonc12	62*	0	50*	1	·	·
Cc1cccc(OC(=O)c2sc(Cl)nc2C)c1	56*	0	6	2	i	·
COC(=O)CN1C(=O)N/C(=C/c2ccc(OC)cc2)C1=O	-5	0	-4	0	i	1
CCOC(=O)c1c(NC(=O)C2c3ccccc3Oc3ccccc32)sc(C(=O)N(CC)CC)c1C	·	0	·	0	i	81*
O=C(Nc1nc2c(F)cc(F)cc2s1)C1CC1	67*	0	-2	?	·	12
Brc1ccccc1Cn1c(-c2cscn2)nc2ccccc21	36	0	39*	0	i	·
Cc1cc(C(=O)O[C@H]2CCC[C@]3(C(=O)N(Cc4ccccc4)c4ccccc43)[C@H]2NC(=O)CCc2ccccc2)no1	-4	·	1	·	·	·
COc1ccc(-c2cc(C#N)nc(Cl)n2)cc1	78*	0	20	0	i	9
CCOc1ccc(S(=O)(=O)N(C)CCO)cc1-c1nc2c(C(C)(C)C)nn(C)c2c(=O)[nH]1	59*	0	67*	-1	·	·
CN1C(=O)C(O)(CC(=O)c2ccccn2)c2cc(Br)ccc21 (centres undefined)	-7	0	4	-1	?	53*

Assay outcomes deposited in PubChem by several laboratories.
